Screening data: PubChem BioAssay, University of Kansas High Throughput Screening Laboratory
mHTT-CaM PPI inh – mutant huntingtin-calmodulin interaction inhibitors – biochemical, AlphaScreen, primary screen; inhibition, % at 15 µM; AID 1671202, 2021; hit rate 3.6% among 190,000; AlphaScreen His-mHTT/GST-CaM binding, luminescence;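 note: 0% = both proteins with DMSO and 100% = one protein alone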
Pf apPOL block – Pf-apPOL inhibitors, biochemical, fluorescence; Plasmodium falciparum apicoplast DNA polymerase (apPOL); Recombinant Pf-apPOL, molecular beacon fluorescence, 1.5 h; inhibition, % at 10 µM; hit rate 0.25% among 210,000
Numbers without * were called inactive; . = no result given. The list is not random: actives were taken first. Their share in the collection is about 3.5%. Cut-off read from the data, not from the text of the source: active = inhibition above about 50%; inactive = the rest.

SMILES	mHTT-CaM PPI inh	Pf apPOL block
CCCCCCN1C[C@H](n2cc(-c3ccc(F)cc3)nn2)[C@@H](O)C[C@@H]1c1ccccc1	60*	-2
Cc1ccc(C(=O)N2CCCC2COc2ccc(C(=O)N3CCOCC3)cc2)cc1 (centres undefined)	4	-3
O=C(Nc1c2c(nn1-c1ccc([N+](=O)[O-])cc1)CSC2)c1ccc([N+](=O)[O-])cc1	5	-3
O=C1CCCC2=C1C(c1ccc(Br)cc1)n1nc(-c3ccco3)nc1N2 (centres undefined)	84*	1
COc1ccc(C2=C/C(=C\c3ccc(C)c([N+](=O)[O-])c3)C(=O)O2)c(OC)c1	-10	-5
Cc1ccc2c(c1)NC1(CCN(C(=O)c3ccccc3Br)CC1)c1cccn1-2	89*	-5
Cc1ccc2nc(/C(C#N)=C/c3ccc([N+](=O)[O-])o3)[nH]c2c1	-6	-2
Cc1ccc2c(c1)NC(C)(C)c1ssc(=Nc3ccc(Cl)cc3Cl)c1-2	62*	.
CN(Cc1ccccc1)S(=O)(=O)c1ccc(C(=O)Nc2nc(-c3ccccn3)cs2)cc1	50	-3
C=C(C)CN1C(=O)CSc2nnc(COc3ccccc3)n21	5	-5
COc1ccc(NC(NC(=O)c2cc([N+](=O)[O-])cc([N+](=O)[O-])c2)C(Cl)(Cl)Cl)cc1 (centres undefined)	69*	-6
O=C(COc1ccc(Cl)cc1)NCCSc1c[nH]c2ccccc12	17	-6
COc1ccccc1NC(=O)c1c(NCc2ccccn2)sc2c1CCCCC2	73*	-17
CCN(CC)C(=O)C1CCCN(Cc2ccc([N+](=O)[O-])o2)C1 (centres undefined)	2	-28
CC(C)n1cc(/C=C2\C(=O)NC(=O)N(c3cccc(F)c3)C2=O)c2ccccc21	4	2
Clc1ccc(C2=Nn3cnnc3SC2)cc1	-1	-15
Cc1cc(NS(=O)(=O)c2ccc(NC(=O)COc3cccc(C)c3C)cc2)nc(C)n1	21	-2
COc1ccc(/C=C2/C(=O)N(c3cccc(Cl)c3)N=C2C)cc1[N+](=O)[O-]	18	0
Fc1cccc(-c2nc(-c3cn(Cc4ccccc4)nn3)no2)c1	-3	-1
CCCCn1c(=N)n(CC(O)COc2ccc(Cl)cc2)c2ccccc21 (centres undefined)	42	2
CCC(=O)Nc1cccc(-c2noc(C3CCCN(C(=O)COc4cccc(C)c4)C3)n2)c1 (centres undefined)	79*	-1
CCOc1ccccc1CN1CCC(c2nc3cccnc3n2CC)C1 (centres undefined)	18	-5
COCCNC(=O)N1CCC(OCc2nc(C3CC3)no2)CC1	-5	-6
CCc1cc(-c2[nH]ncc2-c2ccc(F)cc2)c(O)cc1OC	74*	9
CCOc1ccc(C2CC(c3cccs3)Nc3ncnn32)cc1OC (centres undefined)	7	-2
SMILES	mHTT-CaM PPI inh	Pf apPOL block
COc1cccc2c1OC1(CCCCC1)N1N=C(c3ccccc3)CC21 (centres undefined)	13	-4
COc1ccc(NC(=O)N2CCCC2c2cccc(C)c2)cc1OC (centres undefined)	4	3
Cc1ccc(C)c(CN2C(=O)C3(OCCCO3)c3ccccc32)c1	-22	-7
O=C(/C=C(/c1ccccc1)N1CCOCC1)c1ccc([N+](=O)[O-])cc1	28	-5
COC(=O)C1CN(CCc2ccccc2)CCS(=O)(=O)N1Cc1ccc(Cl)cc1 (centres undefined)	71*	-4
Cc1cc(C2CCCN2C(=O)NC2CCCCC2)on1 (centres undefined)	-6	-1
O=C(CSCc1ccccc1)N1CCN(CCn2cccn2)CC1	-7	-6
Cc1nc2ccccn2c1-c1csc(Nc2ccc(N)cc2)n1	63*	1
O=C(Nc1ccccc1C(F)(F)F)N1CCC2(CC1)Nc1cc(F)ccc1-n1cccc12	37	5
Cc1cc(C)c2nc(C)cc(NC(=O)c3ccccn3)c2c1	-11	-1
Cc1ccc(S(=O)(=O)N=C2C=CC(=O)C=C2)c(C)c1	39	-7
O=C(NCc1cccs1)c1ccc(S(=O)(=O)NCc2ccc3c(c2)OCO3)o1	-9	-8
CN1CCCc2cc(CCNC(=O)C34CC5CC(CC(C5)C3)C4)ccc21	53*	1
O=C(Nc1ccc(-c2nc3ccccc3s2)cc1)c1ncn[nH]1	54*	-6
COc1ccc(C(=O)Nc2nc3n(n2)C(c2ccccc2)C=C(c2ccc(Cl)cc2)N3)cc1 (centres undefined)	62*	0
Cc1cc(N)n2nc(-c3ccc(Br)cc3)cc2n1	16	0
COc1cc(C2C(C#N)=C(N)OC(C)=C2C(C)=O)c([N+](=O)[O-])cc1OC (centres undefined)	57*	-5
COc1ccc(OC)c(NC(=O)c2c(NCc3ccccn3)sc3c2CCCC3)c1	59*	-18
CC(C)C1C(=O)N(Cc2cn(CC3CCCCC3)nn2)CCS(=O)(=O)N1Cc1ccc(-c2ccccc2)cc1 (centres undefined)	30	-4
COc1ccc(C(=O)C=Cc2ccc(OC)c(OC)c2)c(OC)c1	13	-16
